Where two headings read alike, the source gives them in different places.

This is an account of results in PMC11062922 (Nature Chemical Biology, 2023).

Common to all, as to design: species or system human, MV4-11 + K-562 + COLO205 + SK-N-BE2 + OVCAR-8
The test system of one test is ATM. Particulars: read-out: apparent Kd, n = 1.
For a further test, the system named is CDC7. The conditions noted are these: read-out: apparent Kd; compound concentrations: 100 nM and 1000 nM (sheet 'Samples'), CATDS: 6.3073958864856297E-2; n = 1.
The next test relates to CDK16. The conditions noted are these: read-out: apparent Kd; compound concentrations: 100 nM and 1000 nM (sheet 'Samples'), CATDS: 0.118346075913056; n = 1.
The next test relates to CDK2. Particulars: read-out: apparent Kd; compound concentrations: 100 nM and 1000 nM (sheet 'Samples'), CATDS: 0.141708067448752; n = 1.
A further test deals with CDKL5. The conditions noted are these: read-out: apparent Kd; compound concentrations: 100 nM and 1000 nM (sheet 'Samples'), CATDS: 6.5208173112241197E-2; n = 1.
The test system of another test is CLK2. Particulars: read-out: apparent Kd; compound concentrations: 100 nM and 1000 nM (sheet 'Samples'), CATDS: 8.0907286547203805E-2; n = 1.
In the next test the test system is CLK4. Particulars: read-out: apparent Kd; compound concentrations: 100 nM and 1000 nM (sheet 'Samples'), CATDS: 8.1638299421732605E-2; n = 1.
The subject of a further test is CSNK2A1;CSNK2A3. Particulars: read-out: apparent Kd; compound concentrations: 100 nM and 1000 nM (sheet 'Samples'), CATDS: 6.6778954653333403E-2; n = 1.
For the next test, the system named is CSNK2A2. The conditions noted are these: read-out: apparent Kd; compound concentrations: 100 nM and 1000 nM (sheet 'Samples'), CATDS: 7.8455201722788401E-2; n = 1.
Another test relates to GSK3A. Particulars: read-out: apparent Kd; compound concentrations: 100 nM and 1000 nM (sheet 'Samples'), CATDS: 7.3699312386452706E-2; n = 1.
A further test has as its system GSK3B. The conditions noted are these: read-out: apparent Kd; compound concentrations: 100 nM and 1000 nM (sheet 'Samples'), CATDS: 7.1527025569737807E-2; n = 1.
The next test deals with ICK. Particulars: read-out: apparent Kd; compound concentrations: 100 nM and 1000 nM (sheet 'Samples'), CATDS: 7.9134779366863195E-2; n = 1.
For the next test, the system named is FLT4. Particulars: read-out: apparent Kd; compound concentrations: 100 nM and 1000 nM (sheet 'Samples'), CATDS: 0.25804604622039201; n = 1.
The test system of the next test is MYLK3. Particulars: read-out: apparent Kd; compound concentrations: 100 nM and 1000 nM (sheet 'Samples'), CATDS: 0.16564230425287901; n = 1.
The next test has as its system TTN. The conditions noted are these: read-out: apparent Kd; compound concentrations: 100 nM and 1000 nM (sheet 'Samples'), CATDS: 0.28618499292255201; n = 1.
A further test has as its system AKT2. Particulars: read-out: apparent Kd; compound concentrations: 100 nM and 1000 nM (sheet 'Samples'), CATDS: 0.479844173242639; n = 1.
In a further test the test system is PIM2. Particulars: read-out: apparent Kd; compound concentrations: 100 nM and 1000 nM (sheet 'Samples'), CATDS: 0.52192336058926703; n = 1.
Another test has as its system BMPR1B. The conditions noted are these: read-out: apparent Kd; compound concentrations:100 nM and 1000 nM (sheet 'Samples'); n = 1.
Another test relates to DDR1. Particulars: read-out: apparent Kd; compound concentrations:100 nM and 1000 nM (sheet 'Samples'); n = 1.
In another test the test system is IRAK3. Particulars: read-out: apparent Kd; compound concentrations:100 nM and 1000 nM (sheet 'Samples'); n = 1.
A further test has as its system MAPK10. Particulars: read-out: apparent Kd; compound concentrations:100 nM and 1000 nM (sheet 'Samples'); n = 1.
Another test concerns MAPK11. The conditions noted are these: read-out: apparent Kd; compound concentrations:100 nM and 1000 nM (sheet 'Samples'); n = 1.
For a further test, the system named is MAPK14. Particulars: read-out: apparent Kd; compound concentrations:100 nM and 1000 nM (sheet 'Samples'); n = 1.
A further test has as its system MAPK8. Particulars: read-out: apparent Kd; compound concentrations:100 nM and 1000 nM (sheet 'Samples'); n = 1.
For a further test, the system named is MAPK9. Particulars: read-out: apparent Kd; compound concentrations:100 nM and 1000 nM (sheet 'Samples'); n = 1.
The test system of another test is MAPKAPK2. The conditions noted are these: read-out: apparent Kd; compound concentrations:100 nM and 1000 nM (sheet 'Samples'); n = 1.
A further test has as its system PIK3CD. The conditions noted are these: read-out: apparent Kd; compound concentrations:100 nM and 1000 nM (sheet 'Samples'); n = 1.
A further test concerns PRKAG1. The conditions noted are these: read-out: apparent Kd; compound concentrations:100 nM and 1000 nM (sheet 'Samples'); n = 1.

On to `NS(=O)(=O)c1ccc(N/N=C2\C(=O)Nc3ccc(C(=O)NCCCn4ccnc4)cc32)cc1` [GW290597X], for which the potency estimated from few doses in the test with ATM (compound concentrations: 100 nM and 1000 nM (sheet 'Samples'), CATDS: 0.20887249405767599) was 232 nM; in the test with CDC7 it was 2220 nM; in the test with CDK16, 550 nM; with CDK2, 409 nM; with CDKL5, 2010 nM; in the test on CLK2, 1150 nM. Besides, the potency estimated from few doses in the test with CLK4 was 1130 nM; in the test on CSNK2A1;CSNK2A3, 1870 nM; in the test on CSNK2A2, 1240 nM; with GSK3A, 1440 nM; in the test with GSK3B, 1550 nM; with ICK, 1210 nM.
With `CCN(CC)S(=O)(=O)c1ccc(OC)c(Nc2ncc(-c3ccccc3)o2)c1` [GW572401X], the potency estimated from few doses with ATM (compound concentrations: 100 nM and 1000 nM (sheet 'Samples'), CATDS: 0.38559803360956002) is 233 nM; in the test with FLT4 it was 495 nM; in the test with MYLK3, 1940 nM; in the test with TTN, 399 nM.
Consider `Cc1ccc(C(=O)NC2CCCCC2)cc1-c1ccc(C(=O)NCC2CC2)cc1` [GW782907X], for which the potency estimated from few doses was 1850 nM with AKT2 and 1560 nM in the test with PIM2.
Regarding `CCn1c(=O)c(Oc2ccc(F)cc2F)cc2cnc(NC3CCOCC3)nc21` [RO4367438-000], the potency estimated from few doses in the test on ATM (compound concentrations:100 nM and 1000 nM (sheet 'Samples')) is 238 nM; with BMPR1B, 867 nM; with DDR1, 1510 nM; with IRAK3, 1240 nM; with MAPK10, 45.1 nM; in the test with MAPK11, 89.8 nM. In addition, the potency estimated from few doses was 2.49 nM in the test with MAPK14; 153 nM with MAPK8; 46.5 nM in the test on MAPK9; 8.81 nM with MAPKAPK2; 13.5 nM with PIK3CD; 128 nM with PRKAG1.
Turning to `O=C1NC(=O)C(N2CCc3ccccc32)=C1c1ccc(Cl)cc1` [SB-333612], in the test on ATM (compound concentrations: 100 nM and 1000 nM (sheet 'Samples'), CATDS: 1), the potency estimated from few doses was 265 nM.
